# Screening results (PubChem BioAssay)
# EBV LMP1 NFkB: reduces LMP1-driven NF-kappaB luciferase signal | inhibition, % at 12.5 µM | LMP1-induced NF-kappaB luciferase reporter cells, luminescence | 350,000 compounds, 0.69% hits | AID 504558; in the data active = inhibition above about 41%; inconclusive = no clear call, values can overlap the other calls;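 also: 0% = neutral control wells and 100% = reference inhibitor control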
# HSP90 inh: inhibitors of HSP90 luciferase refolding in rabbit reticulocyte lysate; luciferase refolding luminescence, 3 h; inhibition, % at 5.6 µM; 290,000 compounds, 0.91% hits; AID 1789;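 active = inhibition above the screen-wide mean plus 3 SD, computed separately per campaign, cut at about 16% in these data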;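 also: 0% = DMSO wells and 100% = 60 µM geldanamycin wells; inhibitors lower the luminescence because luciferase stays unfolded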
# HSF1 activator: increases HSF-1 driven luciferase reporter signal | NIH3T3-HGL HSF-1 luciferase reporter, MG132, 8 h; 100% = twice DMSO control signal | activation, % at 9 µM | 300,000 compounds, 1.7% hits | AID 504408;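 active = mean replicate activation of at least 50% with a set share of replicates each reaching 50%; inconclusive = only one of those two conditions met; inactive = mean below 50% and too few replicates reaching it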;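 also: 0% = median of the neutral control wells and 100% = twice that signal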
# TWEAK Fn14 block: TWEAK-Fn14 signaling inhibition; TWEAK-stimulated Fn14 reporter cells, luciferase luminescence, 8 h; inhibition, % at 10 µM; 360,000 compounds, 2% hits; AID 1159606; in the data active = inhibition above about 50%
# HSF1 inhib: HSF1 inhibition; NIH3T3-HGL HSE-luciferase, MG132-induced, luminescence 8 h; hits give low values; AID 2098; activity change, negative = inhibition, % at 7.5 µM (by protocol); 300,000 compounds, 0.77% hits;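 active = more than half of replicate wells show activity change below -50%, luminescence cut by over half; inconclusive = some wells, but at most half, below -50%; inactive = no replicate well below -50%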;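 also: luciferase reports HSF-1 transcriptional activity via heat shock element; 0% = median of DMSO wells and -100% = zero luminescence signal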
# TROY signal inh: inhibitors of TROY-dependent NF-kB signaling; 360,000 compounds, 0.98% hits; Q293 LMP1-TROYcd NF-kB luciferase reporter, 4 h; inhibition, % at 10 µM; AID 1347056;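 active = compounds whose plate-normalised and pattern-corrected inhibition of the luciferase reporter signal at the single screening dose is 50% or more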
# An asterisk follows results filed as active; ? = inconclusive; . = no result shown. Hits are enriched below; roughly 4.7% of the tested compounds scored in any of these assays.
SMILES,EBV LMP1 NFkB,HSP90 inh,HSF1 activator,TWEAK Fn14 block,HSF1 inhib,TROY signal inh
NC(=O)c1ccc(NC(=O)c2ccc(CN3CCOCC3)cc2)cc1,-8,0,-4,-4,3,1
O=C1NC[C@@H](CCCCN2C[C@H](Cc3ccccc3)N(CCc3ccc(O)cc3)C(=O)C2=O)N(CC2CCCCC2)C1=O,.,.,.,4,.,-6
N/C(=N\OC(=O)c1ccc(Cl)c(Cl)c1)c1ccccn1,-18,-1,1,80*,5,39
Clc1ccc(-c2ccc(CNCC3CCCO3)o2)cc1 (stereo not given),-9,1,79*,-10,62,-44
Cc1occc1-c1nc(-c2ccccn2)no1,14,12,50,62*,12,3
COc1ccc(Nc2oc(COc3ccc(OC)cc3)nc2C#N)cc1,33,1,1,86*,4,9
COc1ccc(S(=O)(=O)N(C)c2ccc(C(=O)NCc3ccccn3)cc2)cc1,-1,4,68*,7,23,22
COc1ccccc1C(=O)Oc1cc(N)n(S(=O)(=O)c2ccc(C)cc2)n1,-1,1,-13,-1,-11,26
COc1ccc(CN(C(=O)CSc2nnc(-c3c[nH]c4ccccc34)o2)c2ccc(F)cc2)cc1OC,36,1,-34,72*,-34,38
O=C(NCCCNC(=O)c1ccco1)c1ccc(Cl)cc1,-1,5,-33,70*,-35,61*
O=[N+]([O-])c1cc([N+](=O)[O-])c2cc3ccccc3nc2c1,-8,11,139*,93*,94,33
O=C(c1nc2ccc(Cl)cn2c1CN1CCC[C@H]1CO)N1CCc2ccccc2C1,4,.,.,14,.,-8
O=Nc1ccc(NO)c2ccccc12,-43,.,.,71*,.,36
COc1ccc(Cl)cc1CNC[C@H]1O[C@@H](n2cnc3c(=O)[nH]c(N)nc32)[C@H](O)[C@@H]1O,.,.,.,-1,.,6
C/C(=N\NC(=O)c1ccc2c(c1)OCCO2)c1ccccc1,12,-2,-52,70*,-39,-37
CC1=C(C(=O)N2CCCCCC2)CC(CC(=O)NCCCCc2ccccc2)C(=O)N1CCC1=CCCCC1 (stereo not given),.,.,.,14,.,10
O=C(CN1CCN(C(=O)c2ccco2)CC1)Nc1cc(S(=O)(=O)N2CCCC2)ccc1Cl,-9,.,.,5,.,-9
COc1ccc(NC(=O)C2(C)CCN2CC2CCCCC2)cc1OC (stereo not given),.,.,.,-15,.,8
CCOc1ccc(Br)cc1S(=O)(=O)Nc1cccc(S(=O)(=O)N(C)c2ccccc2)c1,2,7,-2,45,4,77*
COc1ccc(/C=C/C(=O)c2c(C)nc3ccccn23)cc1,-38,-5,63*,5,31,-51
Cc1ccc(OCC(=O)Nc2ccc3c(c2)OCCO3)cc1C,10,8,-59,54*,-63*,44
CC1CC(=O)N(c2ccc(NCCc3ccccc3)c([N+](=O)[O-])c2)C1=O (stereo not given),-4,-2,23,-17,20,-10
COc1ccc(CNc2oc(COc3ccccc3)nc2C#N)cc1,-15,1,13,-1,14,-32
COc1ccc2oc(=O)c(C(=O)Nc3ccccc3O)cc2c1,1,5,7,43,10,-13
O=C(c1nc2nc(-c3ccccc3)cc(C(F)(F)F)n2n1)N1CCCCC1,-1,-2,.,-9,.,8
SMILES,EBV LMP1 NFkB,HSP90 inh,HSF1 activator,TWEAK Fn14 block,HSF1 inhib,TROY signal inh
CC1(C)CC(=O)C=C(NCCN2CCN(C(=S)Nc3ccccc3)CC2)C1,70*,1,13,10,-3,-11
Cc1ccc(NC(=O)Nc2cccnc2)cc1NC(=O)Nc1cccnc1,2,4,30,58*,18,9
CCC1(C)Cc2ccccc2-c2nc(NCCO)n(-c3ccc(C)cc3)c(=O)c21 (stereo not given),-4,5,-5,42,-11,54*
Cc1nnc(SC(=O)N2c3ccccc3Sc3ccccc32)s1,?,8,22,90*,11,49
COCCN1C(=O)COc2ccccc2C1C(=O)Nc1ccc2c(c1)OCCO2 (stereo not given),.,.,.,-7,.,-18
C/C(=N\NC(=O)c1n[nH]c2c1CCC2)c1ccco1,36,3,19,59*,14,-17
COc1ccc(-c2ccccc2)cc1NC(=O)[C@@H]1O[C@H](CO)[C@H](O)[C@H](O)[C@H]1O,.,.,.,-9,.,7
CN(C)S(=O)(=O)N1CCC(Oc2ccc(C(=O)NC3Cc4ccccc4C3)cc2)CC1,1,1,10,52*,12,27
CCOc1ccc(C=NNc2ccc(S(=O)(=O)Nc3ccccc3C(=O)O)cc2[N+](=O)[O-])cc1,3,.,.,18,.,24
O=C(O)CC[C@@H](C(=O)O)N1C(=O)c2ccccc2C1=O,2,.,-33,19,-23,-7
Cc1ccn2cc(-c3cc4ccccc4oc3=O)nc2c1,25,6,.,66*,.,0
CCCCN1C(=O)C(CC(=O)NCC2CCCCC2)CC(C(=O)N2CCCCCC2)=C1C (stereo not given),.,.,.,-14,.,-23
COc1cc(/C=C2/SC(=S)N(CC(=O)NNC(=O)c3ccc(F)cc3)C2=O)cc(OC)c1OC,-13,.,.,-16,.,-14
Cc1ccc(S(=O)(=O)N2C[C@H]3C(=O)C[C@@H](c4ccc(Cl)cc4)N(S(=O)(=O)c4ccc(C)cc4)[C@H]3C[C@H]2c2ccccc2)cc1,.,.,.,22,.,13
CC1(Cc2ccc(Cl)s2)C(=O)Nc2c(Cl)ccc(Cl)c21 (stereo not given),.,.,.,15,.,-2
CCOC(=O)C(C)Oc1cc(Cl)c(C=O)cc1OC (stereo not given),2,3,51*,10,14,-6
CCCCCCN1C[C@@H](n2cc(COC(=O)c3ccccc3)nn2)[C@H](O)C[C@@H]1c1ccc(OC)cc1,0,.,.,21,.,9
O=C(NCCc1ccc(F)cc1)c1coc(=O)c(Br)c1,-20,8,12,90*,18,-7
O=S(=O)(Nc1ccccc1O)c1cccc2cccnc12,-31,-1,78*,18,36,21
CC(=O)N1C[C@@H](CO)[C@@H](N(C)C(=O)C2CCCCC2)C[C@H]1c1ccccc1,.,.,.,-2,.,8
CCOC(=O)c1c(C(F)(F)F)cc(-c2ccc(F)cc2)nc1C,9,-1,-21,12,6,15
O=C1c2cccc(OCC(=O)N3CCCc4ccccc43)c2CCN1Cc1ccc(Br)cc1,15,6,14,79*,6,36
NS(=O)(=O)c1ccc(CCNC(=O)COC(=O)Cc2ccc(Cl)cc2)cc1,4,.,.,8,.,6
CC1CC(C)C[N+](=C2C=C(N3CCCC3)CC(C)(C)C2)C1 (stereo not given),42*,0,6,50,-8,19
CCn1c2ccccc2c2cc(/C=N/NC(=O)c3cccc(C)c3)ccc21,88*,4,8,7,2,23
COc1ccccc1NS(=O)(=O)c1cc(C(=O)NC2CC(C)(C)NC(C)(C)C2)ccc1Cl,5,.,.,6,.,-1
COc1cccc(CNc2nc3cc(-c4ccccc4C)sc3c(=O)n2C)c1OC,.,.,.,48,.,23
